Compound activity deposited in PubChem BioAssay by National Center for Advancing Translational Sciences (NCATS).
Sampled rows, rich in hits. Any-hit rate of the full collection: about 21%.
Pf growth 96h – P. falciparum growth inhibition at 96 hours; P. falciparum luciferase reporter growth, 96 h; Potency, µM (top dose mostly 28.7 µM), without a hit: at the highest dose activity change, negative = inhibition, most hits filed as inhibitors; hit rate 6.9% among 320,000; AID 504834; also: potency is read from the fitted curve at half-maximal effect; % is scaled to controls: 0 for no effect and ±100 for the full control effect
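P. falciparum expressing integrated firefly luciferase grown in erythrocytes (2% hematocrit, 0.05% parasitemia final) with compounds for 96 hours at 37 C, 5% CO2. Growth inhibition read as loss of luminescence after adding luciferase detection reagent.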
CHX counter – counter-screen hit for Shiga toxin inhibitors, cycloheximide; cell reporter, cycloheximide protein synthesis inhibition counterscreen; max response, %; hit rate 12% among 300,000; AID 2314; in the data active = max response mostly above about 13%, no sharp cut-off; inactive = mostly below about 14%; also: read at 38.3 µM for the half of the compounds with a filed dose; 0% is about no effect
HCV inh – blocks hepatitis C virus | Potency, µM (doses to about 41.8 µM), inactives show top-dose activity change, negative = inhibition, actives largely listed as inhibitors | AID 651820 | hit rate 3.4% among 340,000 | Huh7.5.1 HCVcc-Cre infection, luciferase reporter, 44 h; also: potency is read from the fitted curve at half-maximal effect; % is scaled to controls: 0 for no effect and ±100 for the full control effect
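Cells seeded at 1,000/well and cultured 4 h, then compounds added followed by HCVcc-Cre virus (~0.5 moi). After 44 h further culture, luciferase substrate was added, plates held 15 min at room temperature, and luminescence read for 15 sec.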
Shiga inhibitor – Shiga toxin inhibition; Vero cells, Shiga toxin protein synthesis inhibition reporter; inhibition, % at 38.7 µM; hit rate 9.2% among 290,000; AID 2315; in the data active = inhibition mostly above about 28%, no sharp cut-off; inactive = mostly below about 43%; also: 0% is about no effect
Pf growth 48h – P. falciparum growth inhibition at 48 hours (one generation); Potency, µM (highest dose often 28.7 µM), for the others: top-dose activity change, negative = inhibition, usual class: inhibitors; hit rate 5.9% among 310,000; P. falciparum luciferase growth in erythrocytes, 48 h; also: potency is read from the fitted curve at half-maximal effect; % is scaled to controls: 0 for no effect and ±100 for the full control effect
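Firefly luciferase activity from engineered P. falciparum reports growth; inhibitors lower the luminescent signal. Cultures contained 2% hematocrit erythrocytes at 0.1% final parasitemia.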
HCMV antiviral – human cytomegalovirus inhibition | HFF cells, HCMV-luciferase reporter, 72 h; stronger effect = lower value | activity change, negative = inhibition, % at 57.5 µM | hit rate 4.5% among 410,000 | AID 1259415; in the data active = activity change below about -60%; inconclusive = no clear call, values can overlap the other calls; inactive = above about -39%; also: % is scaled to controls: 0 for no effect and ±100 for the full control effect
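Two-dose cell screen: HFF monolayers treated with compounds and infected with luciferase-expressing HCMV at 1 PFU/cell, 72 h at 37C, then lysed for luciferase measurement.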
The depositor's hits bear a star; ? = inconclusive; nt = not tested or not shown; ! = a repeat was not active. Unless noted, calls follow the shape of the dose curve; as a rule, active = well fitted inhibition curve with a large enough effect; inconclusive = small, poorly fitted or top-dose-only effect, or another doubt; inactive = no such curve, though single readings can be large or run the other way.

SMILES	Pf growth 96h	CHX counter	HCV inh	Shiga inhibitor	Pf growth 48h	HCMV antiviral
CC(=O)N(C(C)=O)c1ccc2c(c1)OCCO2	nt	nt	nt	nt	nt	-23.2
COc1cccc(NC(=S)N2CCc3cc(OC)c(OC)cc3C2COc2ccc3c(C)cc(=O)oc3c2)c1 (stereo unspecified)	?	4.0	-3.3%	5.6	5.22µM*	?
COC(=O)/N=C(/Cc1ccc(OC)cc1)c1ccc(OC)cc1	30.9%	17.5*	12.1%	55.9*	30.8%	54.5
COc1ccc(CNS(=O)(=O)c2ccc(F)c(C(=O)Nc3ccccc3OC)c2)cc1	2.33µM*	-3.9	-9.2%	-10.6	-5.9%	?
COCCCNC(=S)N1CCC(NC(=O)Nc2ccc(C)cc2)CC1	9.9%	-3.1	-3.0%	-29.0	-17.0%	-38.5
O=C(NCCSc1ccccn1)c1ccc(Cl)cc1	36.8%	11.6	2.1%	63.0*	186.8%	29.1
Cc1ccccc1N(Cc1cc(=O)[nH]c2ccccc12)C(=O)C(C)C	?	0.6	25.7%	12.9	14.7µM*	29.1
Cc1nn(C(=O)CCCn2cc([N+](=O)[O-])cn2)c(C)c1Cl	0.0%	13.6	12.8%	-6.5	-12.2%	-11.1
CNc1snc(C)c1C(=O)OC(C)C(=O)c1ccc(F)cc1 (stereo unspecified)	0.2%	nt	11.2µM*	nt	?	-78.7*
CCOC(=O)c1c(-c2ccccc2)csc1NC(=O)c1ccc(N2C(=O)CCC2=O)cc1	103.6%	-3.0	-13.4%	-11.0	42.1%	19.1
Cc1nn(-c2cc(C)c3ccccc3n2)c2c1C1C(C2)C1(C)C (stereo unspecified)	-16.4%	-0.9	-22.5%	-3.4	5.7%	?
Fc1cccc(-c2cc3cnc(Nc4cccc(C(F)(F)F)c4)cc3[nH]2)c1	nt	nt	nt	nt	nt	-36.9
Cc1c(C=O)c2ccccc2n1Cc1ccc([N+](=O)[O-])cc1	-20.5%	-5.4	9.1%	-7.2	?	-4.7
COc1ccc(-c2ccc(SCC(=O)c3ccccc3)nn2)cc1OC	-4.7%	22.0	?	24.0	-23.6%	91.8
COc1ccc(CCNS(=O)(=O)CCNC(=O)c2ccc3c(c2)OCO3)cc1	15.6%	nt	-3.0%	nt	18.4%	-13.5
CC1(C)CNc2cc(N)ccc2S1	211.9%	19.6	-15.2%	37.9	43.8%	?
Cc1nnsc1C(=O)NNC(=O)c1cccc2ccccc12	12.1%	-2.9	17.8%	-5.6	9.6%	13.3
COc1cc(OC)cc(C(=O)N[C@H](C(=O)NCCc2ccc(S(N)(=O)=O)cc2)C(C)C)c1	-17.0%	-1.9	-1.7%	-5.8	-12.6%	19.3
CCc1ccc2c(CC(=O)Nc3cccc(S(=O)(=O)N4CCOCC4)c3)coc2c1	-77.3%	nt	?	nt	?	9.5
COc1cc(C)nc(N2CCCC(C(=O)NC3CCC(C)CC3)C2)n1 (stereo unspecified)	2.94µM*	31.9*	-14.9%	123.1	28.0%	nt
CC1Cn2cc(C(=O)Nc3ccccc3C(F)(F)F)c(=O)c3c(Cl)ccc(c32)O1 (stereo unspecified)	38.7%	nt	nt	nt	1.9%	-32.3
Cc1ccc2c(c1)N(C(=O)CCC(=O)NCc1ccccn1)CC(C)O2 (stereo unspecified)	2.7%	-1.9	15.1%	-0.8	?	5.8
CC(C)(C)C(=O)Cn1ncc(Cl)c(Cl)c1=O	?	-14.2	?	-31.4	?	-100.1*
C=C(C)c1cccc(C(C)(C)NC(=O)N2CCCC2)c1	13.1µM*	1.1	10.0%	-9.1	-11.6%	14.4
CNC(=O)CSc1nnnn1-c1cc(C)ccc1C	3.3%	-0.9	5.9%	-1.1	-9.2%	-13.9
SMILES	Pf growth 96h	CHX counter	HCV inh	Shiga inhibitor	Pf growth 48h	HCMV antiviral
CC(C)N(C(=O)CSc1nnc(-c2cc3ccccc3cc2O)n1Cc1ccco1)C(C)C	35.2%	1.7	?	-11.1	2.08µM*	-5.5
CCOC(=O)C1=NN(c2ccc(C)cc2)CC1C(=O)OC (stereo unspecified)	5.86µM*	5.4	14.0%	-2.3	12.4%	16.7
NC(=O)c1ccccc1Nc1nc2nc3ccccc3c(=O)n2cc1Br	12.6%	15.3*	-1.1%	38.0*	1.0%	nt
COc1cc(C2c3cc4c(cc3C(O[C@@H]3OC5COC(c6cccs6)OC5C(O)C3O)C3COC(=O)C23)OCO4)cc(OC)c1O (stereo partly specified)	0.477µM*	nt	nt	nt	0.536µM*	nt
CCCc1cnc2c(c1SCC(=O)Nc1ccccc1OCC)c(=O)n(C)c(=O)n2C	nt	nt	nt	nt	nt	1.0
O=C(COC(=O)CC1Sc2ccccc2NC1=O)NCc1ccccc1 (stereo unspecified)	?	nt	0.9%	nt	13.1µM*	-6.6
CC1Cc2nc(SCC(=O)N3CCCCC3)n(C)c(=O)c2S1 (stereo unspecified)	nt	nt	nt	nt	nt	3.6
Cc1nn(C(=O)c2ccccc2)c(C)c1Sc1ccc(Cl)cc1	nt	nt	nt	nt	nt	-74.4*
CCN(CC)CCNC(=O)c1ccc(NC(=O)c2cc(S(=O)(=O)N3CCCCC3)ccc2N2CCOCC2)cc1	nt	nt	28.7%	nt	nt	-13.9
CC1S/C(=N/N=C2CCC(C(C)(C)C)CC2)NC1=O (stereo unspecified)	13.4%	25.9*	9.5%	24.6	-0.5%	1.8
Cc1ccc(S(=O)(=O)NCCC(=O)N2CCCCCCC2)cc1	-11.4%	nt	30.6%	nt	-9.0%	-37.9
Cc1cccc(NC(=O)CSc2nnc(Cc3ccccc3)o2)c1	37.2%	10.8	6.4%	-13.3	5.0%	-3.3
O=C(NCC1CCCO1)C1CCN(c2ccc(S(=O)(=O)N3CCCC3)cc2)CC1 (stereo unspecified)	-14.7%	-1.2	14.3%	-2.6	?	-34.0
CNS(=O)(=O)c1cccc(C(=O)OCc2csc(-c3ccccc3)n2)c1	41.2%	32.8*	?	62.5*	30.7%	4.6
O=C(NCc1ccco1)c1ccc(Cl)c(S(=O)(=O)N2CCc3ccccc32)c1	?	17.3*	?	11.5	?	-81.8*
CCN(CC(=O)NCc1cccs1)C(=O)c1cccc(S(=O)(=O)N(C)C)c1	nt	nt	6.5%	nt	nt	-27.9
COCCn1c(C)cc(O)c(C(c2ccccc2)N2CCN(C)CC2)c1=O (stereo unspecified)	nt	nt	nt	nt	nt	11.7
COc1ccc(NC(=S)N2CCN(c3ccc4c(c3)C3CCN(C(=O)OCc5ccccc5)C4C3)CC2)c(OC)c1 (stereo unspecified)	nt	nt	nt	nt	nt	12.4
CCCCCCOC(=O)c1ccc(N)cc1	358.4%	42.2*	-20.8%	69.3*	309.7%	-17.5
CCOc1cccc(CC(=O)N2CCc3c([nH]c4ccccc34)C2c2ccc(SC)cc2)c1OCC (stereo unspecified)	nt	nt	nt	nt	nt	19.9
CCCOc1ccc(C(=O)NNC(=S)NC(C)=O)cc1	0.329µM*	16.9	?	39.0	?	-93.7*
O=S(=O)(c1ccc2c(c1)CCN2)N1CCOCC1	14.0%	nt	4.3%	nt	5.4%	5.3
CC(=O)Nc1ccccc1NC(=O)C/C(C)=N/NC(=O)c1cccnc1	?	13.6	7.0%	48.5*	13.9%	34.8
O=C1C=CC(=O)N1CCNc1ncc(C(F)(F)F)cc1Cl	0.0%	-1.8	?	-9.3	5.7%	-95.5*
COC(=O)CSc1nc(C)cc(C(F)(F)F)c1C#N	46.6%	-2.9	2.4%	-10.7	4.2%	-23.6
COc1ccccc1NS(=O)(=O)c1cc(NC(=O)c2cccs2)ccc1N1CCOCC1	?	-1.7	?	-5.2	9.28µM*	-33.5
O=C(N/N=C/C=C/c1ccc([N+](=O)[O-])cc1)c1cccs1	75.4%	14.8	16.3%	56.7	-15.0%	28.7
